CHRM1 antagonist: human CHRM1 antagonism. inhibition, % at 3 µM. CHO-K1 hM1, Fluo-8 calcium fluorescence, ACh EC80 antagonist. AID 588852. P11229. 360,000 tested, 1.3% active;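 active = percent inhibition above its own plate's cutoff, namely the mean of that plate's compound wells plus 3 SD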;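 also: peak over basal fluorescence ratio during 140 s after agonist addition; 0% = ACh EC80 plus DMSO and 100% = DMSO alone without agonist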
Target sequence (P11229 whole entry, looked up): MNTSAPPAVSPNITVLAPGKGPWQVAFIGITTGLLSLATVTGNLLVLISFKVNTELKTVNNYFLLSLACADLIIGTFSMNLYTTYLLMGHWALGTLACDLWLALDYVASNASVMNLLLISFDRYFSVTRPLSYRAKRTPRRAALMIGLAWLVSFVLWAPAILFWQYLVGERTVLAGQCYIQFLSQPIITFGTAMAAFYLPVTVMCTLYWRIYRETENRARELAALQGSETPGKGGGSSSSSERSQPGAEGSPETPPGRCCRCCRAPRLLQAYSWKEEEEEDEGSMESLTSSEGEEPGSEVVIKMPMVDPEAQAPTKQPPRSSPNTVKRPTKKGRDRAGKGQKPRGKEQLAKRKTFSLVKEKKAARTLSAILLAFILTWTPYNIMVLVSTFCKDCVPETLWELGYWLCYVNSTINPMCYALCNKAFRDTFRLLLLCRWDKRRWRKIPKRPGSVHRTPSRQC
CHRM1 agonist: activates human CHRM1 receptor; CHO-K1 hM1, Fluo-8 calcium fluorescence, agonist mode; 0% DMSO, 100% acetylcholine EC100; 360,000 tested, 0.33% active; P11229; AID 588814; activation, % at 3 µM;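 active = activation above the run's mean compound activation plus 3 SD, cut at about 16% in these data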;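 also: peak over basal fluorescence ratio within a 140 s kinetic read after compound addition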
M1 PAM: potentiates human M1 receptor response to acetylcholine | CHO-K1 hM1, Fluo-8 calcium fluorescence, ACh EC20; 0% = ACh EC20, 100% = maximal ACh | AID 588819 | P11229 | activation, % at 3 µM | 360,000 tested, 0.088% active; in the data active = activation above about 19%, passing the limit was not always enough
M1 ag parental: counter-screen for M1 agonists: effect in parental CHO-K1 cells. Fluo-8 calcium fluorescence; scaled to maximal ATP response, vehicle zero. activation, % at 3 µM. 360,000 tested, 0.48% active; in the data active = activation above about 15%;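 also: untransfected CHO-K1 host cells lacking M1 receptor as counterscreen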
M1 PAM parental: nonselective activator or artifact in parental CHO-K1 calcium assay; ATP EC20, Fluo-8 calcium fluorescence; 0% at ATP EC20, 100% at ATP max; activation, % at 3 µM; 360,000 tested, 0.02% active; AID 602247;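 active = activation above the run cutoff, the mean activation of all test compounds plus 3 SD, cut at about 40% in these data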;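 also: peak over basal fluorescence ratio in a 140 s read after ATP addition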
CHO-K1 Ca antag: counter-screen for M1 antagonists: effect in parental CHO-K1 cells; ATP-induced calcium, Fluo-8 fluorescence; inhibition, % at 3 µM; 360,000 tested, 0.6% active; AID 602250;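 active = inhibition above a per-plate cutoff, the plate's mean sample inhibition plus 3 SD, cut at about 24% in these data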;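 also: 0% = DMSO plus EC80 ATP and 100% = DMSO alone without ATP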
Numbers without * were called inactive; · = not tested or not shown. Compounds with a hit are over-represented: about 2.3% of the library has one in this group of screens.

SMILES | CHRM1 antagonist | CHRM1 agonist | M1 PAM | M1 ag parental | M1 PAM parental | CHO-K1 Ca antag
CC(C)(C)c1ccc(-c2noc(CNC(=O)c3ccco3)n2)cc1 | 6.1 | -1.9 | -3.6 | 8.3 | 7.8 | 0.7
c1nc(SSc2ncnc3nc[nH]c23)c2[nH]cnc2n1 | -11.1 | 1.9 | 5.0 | 0.7 | 15.8 | -15.0
CCOC(=O)c1c(C)nc2sc(C(=O)Nc3ccc(C(C)=O)cc3)c(N)c2c1-c1ccc(OC)cc1 | 37.6* | -2.3 | -8.8 | 1.6 | -2.9 | 8.0
O=[N+]([O-])c1ccc(Nc2cccc3c2[nH]c2c(-c4ccccc4)nccc23)c([N+](=O)[O-])c1 | -5.9 | -1.5 | 0.1 | 0.1 | 1.3 | -3.4
CC1(C(=O)NS(=O)(=O)c2ccc(F)cc2F)CCN1C(=O)Cc1ccccc1 (stereo unspecified) | 3.3 | -4.2 | -6.2 | 0.0 | -9.9 | 4.9
COc1cccc(C(c2nnnn2C2CCCCC2)N2CCN(C/C=C/c3ccccc3)CC2)c1OC (stereo unspecified) | 11.9 | -5.7 | -20.8 | -0.9 | 1.2 | 9.0
O=C(OCCN1CCOCC1)c1ccc(O)cc1 | 4.7 | -0.5 | -0.9 | 0.1 | -16.6 | 2.9
COc1cccc(C2c3[nH]c4ccccc4c3CCN2Cc2cnc(C)s2)c1OC (stereo unspecified) | 35.4* | -15.6 | -34.4 | -0.1 | 19.1 | -9.0
O=C1/C(=C/c2cccnc2)Sc2ccccc21 | -4.1 | 9.1 | 24.6* | 0.6 | 21.0 | -8.4
COCCN(C(=O)c1ccc(N2C(=O)c3ccccc3C2=O)cc1)c1c(N)n(CC(C)C)c(=O)[nH]c1=O | -12.5 | -0.3 | 4.1 | 0.5 | 6.6 | -3.3
O=C(CCNS(=O)(=O)c1cccc2nsnc12)N1CCN(c2ccccn2)CC1 | 89.4* | -4.9 | -21.7 | 1.0 | 16.0 | -0.1
Cc1cc(C(C)(C)C)ccc1OCCN1CCCC1 | -20.5 | -4.0 | 0.0 | 0.8 | 14.0 | -0.6
CCCN(CCC)CCCNC(=O)C1CCC(CNS(=O)(=O)c2cccc3nsnc23)CC1 (stereo unspecified) | 51.2* | -5.6 | -19.2 | 0.1 | 23.2 | 2.3
Cc1cc(=O)n2nc(N3CCCC3C(=O)Nc3ccc(C(C)C)cc3)sc2n1 (stereo unspecified) | -10.3 | -4.3 | 9.9 | 0.3 | -4.1 | -5.0
COc1ccc(CNc2ncc(-c3cccc([N+](=O)[O-])c3)n2C)c(OC)c1OC | 54.0* | -8.9 | -28.1 | -0.8 | -11.6 | 5.8
O=C(OCCNc1nc(-c2ccccc2)nc2ccccc12)c1cccnc1 | -2.2 | -7.0 | 8.1 | 3.9 | 2.9 | 1.5
OC(c1ccc(Cl)c(F)c1)c1ncc(-c2cccc3ccccc23)[nH]1 (stereo unspecified) | -3.4 | -0.3 | 0.8 | 0.9 | -1.8 | 8.2
Cc1cc(C)c(C#N)c(SCc2nnc(-c3ccccc3[N+](=O)[O-])o2)n1 | 42.7* | -6.3 | -33.7 | 7.4 | -5.7 | 18.2
CC(=O)Oc1c(/C=C(\C#N)C(N)=O)[nH]c2ccccc12 | 7.7 | 8.0 | -1.0 | 8.5 | 9.4 | 27.4*
O=C(NN=C1CCCC1)c1cc(-c2ccc(F)cc2)nc2ccccc12 | -5.9 | -2.8 | 7.1 | 0.9 | 29.5 | -15.3
O=C1/C(=C\c2cccc([N+](=O)[O-])c2O)SC(=S)N1Cc1ccccc1 | -7.5 | 0.3 | 8.2 | 0.6 | -20.5 | -8.8
CSCCC(NC(=O)c1ccccc1Cl)C(=O)NCC1COc2ccccc2O1 (stereo unspecified) | 31.2* | -1.6 | -12.7 | 0.0 | -30.9 | 15.9
COc1ccc2c(c1)c(C(C)=O)c(C)n2C | -5.3 | 4.1 | 6.6 | 19.0* | 13.8 | 2.7
NC(=O)c1ccc(NC(=O)COC(=O)c2ccccc2SCC(=O)N2CCCC2)cc1 | -32.8 | 5.3 | 26.9* | 0.7 | 7.3 | -11.7
CC(Sc1nnc(-c2cccs2)n1-c1ccccc1)C(=O)NCc1ccc2c(c1)OCO2 (stereo unspecified) | -0.6 | -1.7 | 6.4 | 0.2 | -8.5 | 24.0*
SMILES | CHRM1 antagonist | CHRM1 agonist | M1 PAM | M1 ag parental | M1 PAM parental | CHO-K1 Ca antag
COc1ccc(CC(=O)NC(=S)Nc2ccc(S(=O)(=O)NC(C)(C)C)cc2)cc1 | -14.7 | 23.6* | 8.5 | 11.4 | 29.4 | 0.8
CCOCC(=O)N1CCN(c2ccccc2OC)CC1 | -1.0 | -6.3 | -4.8 | 0.5 | 13.3 | -13.3
Cc1ccc(/C=C/C(=O)Nc2sc3c(c2C#N)CCCC3)o1 | -4.1 | 0.5 | 14.3 | -0.9 | -16.9 | 37.5*
Cc1cc(C(=O)COc2cccnc2[N+](=O)[O-])c(C)n1Cc1cccs1 | 15.4 | -3.4 | -7.0 | 12.3 | 2.5 | 3.4
Cc1ccc(S(=O)(=O)Oc2ccc(C3C4=C(CCCC4=O)N(CCC(=O)O)C4=C3C(=O)CCC4)cc2Cl)cc1 | 6.2 | -2.4 | -4.0 | 0.1 | -6.6 | 6.3
COc1ccc(NC(=O)c2cccc(N3C(=O)C4C5CCC(C5)C4C3=O)c2)cc1 (stereo unspecified) | 23.3 | 0.7 | -11.6 | 8.9 | -9.4 | 0.4

Screening results: PubChem BioAssay, The Scripps Research Institute Molecular Screening Center
